Results filed as inconclusive are left out. Active and inactive are the calls of the source. Calls come from the whole dose curve; as a rule, active = well fitted curve in the direction sought with a large enough effect; inconclusive = small, poorly fitted or top-dose-only effect, or another doubt; inactive = no such curve, though single readings can be large; an effect the other way counts as inactive or inconclusive.

One experiment in a line: MultiTox-Fluor Cytotoxicity Assay - LYMP1-001 - Live Cells (AID 947). As to conditions: LYMP1-001 lymphoblastoid cells, live-cell protease fluorescence viability; series mostly up to 92.2 µM.
For `O=CNc1ccccc1`, the compound was classed as inactive.
`CCCCCCC=O`: the result was inactive.
On the same count and under the same terms, the entry for `CN(C)c1cccc(O)c1` is “inactive”; for `CNC(=O)c1ccccc1` it is “inactive”.
On the same count and under the same terms, the entry for `CC(=O)Nc1ccc(C)cc1` is “inactive”; for `CC(=O)C1(C)CC2=C(CCCC2(C)C)CC1C` (stereo not given) it is “inactive”; for `CC(O)CC(C)O` (stereo not given) it is “inactive”.
Regarding `CCOC(=O)C(C)C(C)=O` (stereo not given), the outcome was inactive.
The same measure, in the same setting: under `COC(=O)CCCC(=O)OC` stands “inactive”; under `c1ccc(Nc2ccccc2)cc1`, “inactive”; under `CC/C=C1/OC(=O)c2ccccc21`, “inactive”.
With `Cc1ccco1`, the outcome was inactive.
Take `NCCCCCCN`: the call was inactive.
On to `CC(=C/C=C/C(C)=C/C=C/C=C(C)/C=C/C=C(C)/C=C/C(=O)O)/C=C/C(=O)O`, for which the result was inactive.
Same read-out and setting: under `COc1ccc(OC)cc1` stands “inactive”; under `COCCOC(=O)c1ccccc1C(=O)OCCOC`, “inactive”.

The next experiment in a line: Cell Viability - LYMP1-002 - Assay at 16 hr (AID 948). As to conditions: LYMP1-002 lymphoblastoid cell viability; series mostly up to 92.2 µM. The method, boiled down: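 LYMP1-002 human lymphoblastoid cells, 2500/well, were treated with compounds for 16 hr at 37 C in complete medium. Viability was read as intracellular ATP by CellTiter-Glo luminescence, and AC50 was derived from a Hill fit to concentration-response data.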
On to `Cc1ccc(C#N)cc1`, for which the call was inactive.
Still for that read-out and setting: the entry for `CC(C)C=O` is “inactive”.
On the same count and under the same terms, under `O=C(O)c1ccc(Cl)cc1Cl` stands “inactive”.
On the same count and under the same terms, the entry for `CCCC(Cl)CCCC(Cl)CCC(Cl)CCC(Cl)CCC(Cl)CCCC(Cl)CCC` (stereo not given) is “inactive”.
Turning to `ClCCl`, the compound was called inactive.
On the same count and under the same terms, under `CC(C)(c1cc(Br)c(OCC(Br)CBr)c(Br)c1)c1cc(Br)c(OCC(Br)CBr)c(Br)c1` (stereo not given) stands “inactive”; under `CC(=O)Nc1ccc(N)cc1`, “inactive”.
The same measure, in the same setting: the entry for `Cc1ccccc1C(N)=O` is “inactive”; for `CC(C=O)Cc1ccc(C(C)(C)C)cc1` (stereo not given) it is “inactive”; for `CCCCN(CCO)CCCC` it is “inactive”.
Take `OCCO`: the compound was called inactive.
Still for that read-out and setting: the entry for `CC(=O)OC(C)=O` is “inactive”; for `NS(=O)(=O)O` it is “inactive”; for `Cc1ccc(C)c([N+](=O)[O-])c1` it is “inactive”.
Regarding `C=C(C)C(=O)OCCCCCCCCCC`, the result was inactive.
On to `O=C(O)c1cc(Cl)cc(Cl)c1`, for which the compound was called inactive.
The same measure, in the same setting: under `BrC/C=C/CBr` stands “inactive”.
The same measure, in the same setting: under `CCOC(C)(C)C` stands “inactive”; under `O=C(O)c1cccc(Cl)c1Cl`, “inactive”; under `Clc1cc(Cl)cc(Cl)c1`, “inactive”.
The same measure, in the same setting: the entry for `Cc1c(C(=O)O)cccc1[N+](=O)[O-]` is “inactive”; for `CCCCCCCCCCCCC1CO1` (stereo not given) it is “inactive”; for `CCCCCCCCC` it is “inactive”.

The nature of a further experiment: MultiTox-Fluor Cytotoxicity Assay - LYMP1-002 - Live Cells (AID 955).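 Note: cells exposed to compound for 16 hours.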 As to conditions: LYMP1-002 lymphoblastoid live-cell protease fluorescence viability; series mostly up to 46.1 µM. A digest of the protocol: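 After 16 h compound exposure at 37 C, live LYMP1-002 lymphoblastoid cells (2500/well) were quantified by cleavage of cell-permeant GF-AFC substrate, read at 405/510 nm after 60 min. Concentration-response fitted with Hill equation for AC50.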
Consider `O=CNc1ccccc1`, for which the result was inactive.
On to `Cc1ccc(C#N)cc1`, for which the outcome was inactive.
On the same count and under the same terms, under `CC(C)C=O` stands “inactive”; under `CN(C)c1cccc(O)c1`, “inactive”; under `O=C(O)c1ccc(Cl)cc1Cl`, “inactive”.
For `CCCC(Cl)CCCC(Cl)CCC(Cl)CCC(Cl)CCC(Cl)CCCC(Cl)CCC` (stereo not given), the outcome was inactive.
Same read-out and setting: the entry for `ClCCl` is “inactive”; for `CC(C)(c1cc(Br)c(OCC(Br)CBr)c(Br)c1)c1cc(Br)c(OCC(Br)CBr)c(Br)c1` (stereo not given) it is “inactive”.
Still for that read-out and setting: under `CC(=O)Nc1ccc(N)cc1` stands “inactive”.
The same measure, in the same setting: under `Cc1ccccc1C(N)=O` stands “inactive”; under `CC(=O)C1(C)CC2=C(CCCC2(C)C)CC1C` (stereo not given), “inactive”.
`CC(C=O)Cc1ccc(C(C)(C)C)cc1` (stereo not given): the call was inactive.
On the same count and under the same terms, under `CCCCN(CCO)CCCC` stands “inactive”; under `CC(O)CC(C)O` (stereo not given), “inactive”.
With `OCCO`, the compound was classed as inactive.
On the same count and under the same terms, the entry for `CC(=O)OC(C)=O` is “inactive”.
On the same count and under the same terms, the entry for `NS(=O)(=O)O` is “inactive”.
Turning to `CCOC(=O)C(C)C(C)=O` (stereo not given), the result was inactive.
On to `Cc1ccc(C)c([N+](=O)[O-])c1`, for which the result was inactive.
With `C=C(C)C(=O)OCCCCCCCCCC`, the compound was classed as inactive.
Still for that read-out and setting: under `COC(=O)CCCC(=O)OC` stands “inactive”; under `c1ccc(Nc2ccccc2)cc1`, “inactive”.
Consider `O=C(O)c1cc(Cl)cc(Cl)c1`, for which the compound was called inactive.
On the same count and under the same terms, the entry for `CC/C=C1/OC(=O)c2ccccc21` is “inactive”; for `Cc1ccco1` it is “inactive”.
For the compound `NCCCCCCN`, the compound was called inactive.
The same measure, in the same setting: under `BrC/C=C/CBr` stands “inactive”; under `CC(=C/C=C/C(C)=C/C=C/C=C(C)/C=C/C=C(C)/C=C/C(=O)O)/C=C/C(=O)O`, “inactive”; under `CCOC(C)(C)C`, “inactive”.
`O=C(O)c1cccc(Cl)c1Cl`: the result was inactive.
Still for that read-out and setting: the entry for `COc1ccc(OC)cc1` is “inactive”; for `Clc1cc(Cl)cc(Cl)c1` it is “inactive”; for `Cc1c(C(=O)O)cccc1[N+](=O)[O-]` it is “inactive”.
Consider `CCCCCCCCCCCCC1CO1` (stereo not given), for which the call was inactive.
`COCCOC(=O)c1ccccc1C(=O)OCCOC`: the call was inactive.
With `CCCCCCCCC`, the compound was classed as inactive.

(Values after PubChem BioAssay (NCATS).)
